Screening data from PubChem BioAssay.
FGF22 binding = FGF22 (human) thermal shift binding; Q9HCT0; recombinant FGF22 thermal shift, SYPRO orange fluorescence; percent of sucrose octasulfate shift, DMSO zero; activity (Tm shift, normalised), % at 9.99 µM; hit rate 1.5% among 340,000;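 active = mean Tm shift, scaled 0 neutral to 100 positive control, at about 1.3% or above, every replicate too, limit read from the data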
Target sequence (Q9HCT0 whole entry, looked up): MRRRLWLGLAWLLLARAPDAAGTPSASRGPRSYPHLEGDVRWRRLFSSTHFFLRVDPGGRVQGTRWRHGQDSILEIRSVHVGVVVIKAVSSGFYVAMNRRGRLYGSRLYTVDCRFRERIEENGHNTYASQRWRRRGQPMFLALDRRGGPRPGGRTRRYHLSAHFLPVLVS
PglD inh = inhibitors of Campylobacter jejuni PglD acetyltransferase | purified PglD enzyme, DTNB colorimetric CoA detection | inhibition, % at 12.5 µM | hit rate 0.098% among 360,000 | AID 602405; in the data active = inhibition above about 16%, passing the limit was not always enough
CDK5 inh = CDK5/p35 (human) kinase inhibition; Q00535+Q15078; AID 488839; hit rate 0.01% among 330,000; inhibition, % at 10 µM; Recombinant CDK5/p35, ADP-Glo luminescence, 60 min;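 active = highest replicate inhibition of at least 50% and at least 75% of replicates reaching 50%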;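 also: plate controls were DMSO neutral control for no effect and GW8510 at 10 µM for full effect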
SIRT5 inh = blocks human SIRT5 desuccinylation of peptide. Q9NXA8. Purified SirT5, succinyl-peptide AMC, trypsin-coupled fluorescence. inhibition, % at 15 µM. hit rate 1.1% among 330,000. AID 652115; in the data active = inhibition above about 15%
Target sequence (Q9NXA8 whole entry, looked up): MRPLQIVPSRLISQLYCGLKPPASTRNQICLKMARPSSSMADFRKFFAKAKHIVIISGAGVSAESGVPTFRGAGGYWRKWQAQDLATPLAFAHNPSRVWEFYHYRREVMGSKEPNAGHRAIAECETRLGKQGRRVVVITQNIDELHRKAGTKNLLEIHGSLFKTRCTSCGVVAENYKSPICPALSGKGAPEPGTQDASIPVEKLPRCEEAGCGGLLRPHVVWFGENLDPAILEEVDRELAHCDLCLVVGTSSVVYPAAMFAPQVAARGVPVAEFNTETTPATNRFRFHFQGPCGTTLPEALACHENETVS
PvdQ acylase = blocks Pseudomonas aeruginosa PvdQ acylase activity | purified PvdQ acylase, fluorescence plate reader | inhibition, % at 10 µM | hit rate 0.063% among 340,000; in the data active = inhibition above about 30%, passing the limit was not always enough;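 also: 0% = vehicle neutral wells and 100% = reference inhibitor wells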
dFosB activator = enhances mouse delta FosB homodimer DNA binding. P13346. purified delta FosB, TAMRA-CDK5 oligo fluorescence polarization; percent of positive-control signal above neutral wells. activation, % at 25 µM. hit rate 0.99% among 340,000;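 active = mean activation above about 17%, with every replicate also reaching it, limit read from the data, passing the limit was not always enough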
* hit, by the source's call; x = no result given; ! = not confirmed by another sample. Sampled rows, rich in hits. Any-hit rate of the full collection: about 2.8%.

SMILES	FGF22 binding	PglD inh	CDK5 inh	SIRT5 inh	PvdQ acylase	dFosB activator
C[C@@H]1CCCCO[C@H](CN(C)C(=O)Nc2ccc(C(F)(F)F)cc2)[C@@H](C)CN([C@H](C)CO)C(=O)c2cc(NC(=O)Nc3ccc(C(F)(F)F)cc3)ccc2O1	1.4*	10	x	3	x	x
C[C@H]1CN([C@@H](C)CO)C(=O)c2cc(/C=C/c3ccccc3)cnc2O[C@@H]1CN(C)C(=O)c1ccc2c(c1)OCO2	0	3	x	-7	x	x
S=C1NC2(CCCCC2)NN1c1ccccc1	0	1	0	-1	-6	-2
COc1cc2oc(=O)cc(-c3ccc(-c4ccc(C)cc4)cc3)c2c(OC)c1OC	0	3	-1	0	-15	-2
CCc1ccc(NC(=O)CSc2nnc(-c3ccco3)o2)cc1	0	-3	-4	-1	-16	-5
O=C(/C=C/c1ccc(-c2ccc(F)cc2)o1)N1CCCC1	0	x	-1	21*	5	-2
O=C(Nc1ccc(Cl)cn1)c1cccc2ccccc12	0	8	0	0	-8	-6
COc1cccc(C(=O)Nc2ccc3c(c2)C(=O)N(C)C[C@H](OC)[C@@H](C)CN(C(=O)C2CCCC2)[C@@H](C)CO3)c1	0	3	x	0	x	x
O=S(=O)(NC1CCCCC1Oc1ccccc1)c1ccc(Cl)cc1 (configuration not stated)	44*	x	0	-1	4	-7
O=C(Nc1ccccc1)N[C@H]1CC[C@H](CCn2cc(-c3ccccc3F)nn2)O[C@@H]1CO	x	x	x	-7	x	x
COc1ccc(Nc2oc(COc3ccccc3OC)nc2C#N)cc1	0	x	-2	28*	2	-2
COc1ccc(/[N+]([O-])=C/c2ccoc2)cc1	45*	-1	-4	1	-4	-2
COc1ccc(NC(=O)Nc2ccc3c(c2)C(=O)N([C@@H](C)CO)C[C@@H](C)[C@@H](CN(C)CC2CC2)OCCCC[C@@H](C)O3)cc1	-1	-2	x	7	x	x
C[C@H](CO)N1C[C@H](C)[C@@H](CN(C)S(=O)(=O)c2ccccc2)Oc2ccc(NC(=O)CCCN(C)C)cc2C1=O	0	3	x	-3	x	x
CCN(CC(=O)Nc1ccc(C)c(F)c1)CC(=O)NC(C)(C)C	43*	x	0	-3	-16	-3
Cc1ccc(NC(=O)c2cccc(OCc3c(C)noc3C)c2)c(C)c1	x	4	0	x	7	-4
C[C@@H]1CCCCO[C@@H](CN(C)S(=O)(=O)c2ccc(Cl)cc2)[C@@H](C)CN([C@@H](C)CO)C(=O)c2cc(NC(=O)Nc3ccc4c(c3)OCO4)ccc2O1	0	1	x	0	x	x
O=C(Nc1ccc2c(c1)OCCO2)C(c1ccnc2ccccc12)N1CCN(c2ccc(F)cc2)CC1 (configuration not stated)	0	-4	x	29*	x	x
N#C/C(=N\Nc1cc(Cl)cc(Cl)c1)c1nnc2n1CCCCC2	43*	-1	-1	0	4	-32
CCc1nnc(NS(=O)(=O)c2ccc(NC(=O)C(c3ccccc3)c3ccccc3)cc2)s1	1.5*	x	1	1	-8	0
CC1CCC(NC(=O)c2cccc(S(=O)(=O)N3CCOCC3)c2)CC1 (configuration not stated)	43*	-3	x	x	x	x
C[C@@H]1CCCCO[C@H](CN(C)C(=O)Nc2cccc3ccccc23)[C@H](C)CN([C@H](C)CO)C(=O)c2cc(NS(=O)(=O)c3ccc(Cl)cc3)ccc2O1	0	-2	x	6	x	x
c1ccc(CN2CCN(c3nc(NCc4ccco4)c4ccccc4n3)CC2)cc1	x	1	0	x	-6	28*
Cc1ccc(C(=O)NCc2ccc3c(c2)OCO3)o1	0	-1	1	-3	6	-7
COC(=O)[C@]1(C)N[C@H](CN(C)C(=O)c2ccc(C(C)(C)C)cc2)[C@@H]2C(=O)N(Cc3ccccc3)C(=O)[C@@H]21	43*	-1	-1	x	-13	-14
SMILES	FGF22 binding	PglD inh	CDK5 inh	SIRT5 inh	PvdQ acylase	dFosB activator
COc1cccc(-c2ccc3c(c2)[C@H]2[C@H](CCN2C(=O)c2ccccc2F)[C@H](CO)N3C)c1	0	0	x	20*	x	x
COc1ccc(NC(=O)N[C@@H]2CC[C@H](CCNC(=O)CCN3CCCCC3)O[C@@H]2CO)cc1	0	0	x	3	x	x
Cc1nnc(SCCOc2ccccc2)s1	44*	x	0	-6	17	-1
CCCN(C)C[C@@H]1Oc2cc(-c3cccnc3)ccc2S(=O)(=O)N([C@H](C)CO)C[C@@H]1C	-1	2	x	5	x	x
CN1CCN(C(=O)C[C@@H]2CC[C@H]3[C@@H](COC[C@@H](O)CN3Cc3ccc(Oc4ccccc4)cc3)O2)CC1	0	-3	x	0	x	x
Cc1ccc(S(=O)(=O)N(C)C[C@H]2Oc3ccc(NC(=O)CCCN(C)C)cc3CC(=O)N([C@@H](C)CO)C[C@H]2C)cc1	0	-2	x	-1	x	x
CNc1nc(NCc2ccccc2)c2sccc2n1	0	9	x	20*	x	x
C[C@H](CO)N1C[C@H](C)[C@H](CN(C)Cc2ccc(Cl)c(Cl)c2)Oc2ccc(NC(=O)CCCCCC(=O)Nc3ccccc3N)cc2C1=O	0	4	x	24*	x	x
C[C@H]1CN([C@@H](C)CO)S(=O)(=O)c2ccc(C#CCN(C)C)cc2O[C@@H]1CN(C)Cc1ccccn1	0	-1	x	2	x	x
O=S(=O)(c1ccccc1)N1CCCCN2[C@H](C1)[C@@H](c1ccc(C#CC3CCCC3)cc1)[C@@H]2CO	0	-4	x	15*	x	x
O=C(C[C@H]1CC[C@H](NC(=O)CCN2CCCCC2)[C@@H](CO)O1)NCc1ccc(Cl)c(Cl)c1	0	-2	x	-2	x	x
Cc1noc(C)c1S(=O)(=O)Nc1ccc2c(c1)C(=O)N([C@H](C)CO)C[C@@H](C)[C@H](CN(C)C(=O)C1CCCCC1)OCCCC[C@@H](C)O2	0	-3	x	1	x	x
O=C(COC(=O)c1c[nH]c(=O)[nH]c1=O)Nc1ccccc1F	43*	x	0	1	5	2
Cc1ccc(NS(=O)(=O)c2cc(C(=O)N(C)C)ccc2C)cc1C	43*	x	6	-2	4	-11
CC(=O)c1cc2c(=O)c3ccccc3oc2nc1C	x	0	1	x	-12	-5
CN(C)c1ccc(/C=N/NC(=O)c2nnn(-c3nonc3N)c2CN(C)c2ccccc2)cc1	0	3	-3	17*	-30	-6
COc1ccc2c3c(n(C)c2c1)[C@@H](CO)N(Cc1ccc2c(c1)OCO2)CC31CCN(C)CC1	0	x	x	x	x	x
COc1ccc(/C=N\NC(=O)c2ccccc2[N+](=O)[O-])cc1COc1c(F)c(F)c(F)c(F)c1F	4.1*	0	1	-1	-6	1
O=C(Nc1cc(F)ccc1F)N1CC(=O)N2[C@H](CO)[C@@H](c3ccc(C#CC4CCCCC4)cc3)[C@@H]2C1	-1	x	x	18*	x	x
CC(C)CC(N)c1csc(Nc2cnccn2)n1 (configuration not stated)	44*	-3	x	x	x	x
